Measurements from PubChem BioAssay (Tox21).
Records with an inconclusive call do not appear. Activity calls are given as the source filed them. Unless noted, calls come from the whole dose curve; as a rule, active = well fitted curve in the direction sought with a large enough effect in the repeat runs; inconclusive = weak or mixed curves; inactive = no such curve, though single readings can be large; an effect the other way counts as inactive or inconclusive.

Tests used:
[1] = qHTS assay to identify small molecule agonists of the RXR signaling pathway - cell viability counter screen (AID 1159529);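 note: HEK 293T cells carrying an RXR-alpha UAS beta-lactamase reporter; nearly all actives have a fitted effect of over 50% in size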
Outline: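 Counter screen: CellTiter-Glo luminescence. Cells: RXR-alpha-UAS-bla HEK 293T. Medium: 2% charcoal-stripped FBS. Treatment: 16 h, 37 C. Reagent incubation: 30 min, RT.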

[2] = qHTS assay to identify small molecule antagonists of the retinoid acid receptor (RAR) signaling pathway - cell viability counter screen (AID 1159551); note: nearly all actives have a fitted effect of over 35% in size
Outline: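 ATP-based viability, C3RL4 cells, 6 h at 37 C with 1 uM final retinol co-added after compound; luminescence read 30 min post CellTiter-Glo, RT.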

[3] = qHTS assay to identify small molecule antagonists of the retinoic acid receptor (RAR) signaling pathway (AID 1159552; note: nearly all actives have a fitted effect of over 50% in size)
Outline: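 Antagonism of retinol-induced RARE reporter activity was measured in C3RL4 cells. Exposure to compounds and 1 uM final retinol lasted 6 hr at 37 C, with luminescence as endpoint.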

[4] = qHTS assay to identify small molecule agonists of the retinoic acid receptor (RAR) signaling pathway (AID 1159553); settings: C3RL4 RARE luciferase reporter, agonist, 6 h; activation: at 73.3 µM (top of the series)
Outline: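 Quantitative high-throughput format: the Tox21 10K library was tested on C3RL4 RARE-luciferase cells for 6 hr at 37 C and 5% CO2, with luminescence measured after a 30 min room-temperature reagent step.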

[5] = qHTS assay to identify small molecule antagonists of the estrogen related receptor (ERR) signaling pathway from Tox21 library - cell viability counter screen (AID 1224834); note: nearly all actives have a fitted effect of over 30% in size
Outline: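 Compounds in DMSO were pinned onto ERR cells that had been incubated for 6 h, and the plates were held at 37 C for 17.5 h. CellTiter-Fluor reagent was then added and fluorescence was measured after 30 min.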

[6] = biological target: Luciferin 4-monooxygenase (Photinus pyralis) (UniProt P08659); assay: qHTS assay to identify small molecule inhibitors of firefly luciferase (AID 1224835); note: nearly all actives have a fitted effect of over 25% in size; note: potency is the fitted concentration of half-maximal effect
Sequence of Luciferin 4-monooxygenase (Photinus pyralis) (P08659 whole entry, looked up): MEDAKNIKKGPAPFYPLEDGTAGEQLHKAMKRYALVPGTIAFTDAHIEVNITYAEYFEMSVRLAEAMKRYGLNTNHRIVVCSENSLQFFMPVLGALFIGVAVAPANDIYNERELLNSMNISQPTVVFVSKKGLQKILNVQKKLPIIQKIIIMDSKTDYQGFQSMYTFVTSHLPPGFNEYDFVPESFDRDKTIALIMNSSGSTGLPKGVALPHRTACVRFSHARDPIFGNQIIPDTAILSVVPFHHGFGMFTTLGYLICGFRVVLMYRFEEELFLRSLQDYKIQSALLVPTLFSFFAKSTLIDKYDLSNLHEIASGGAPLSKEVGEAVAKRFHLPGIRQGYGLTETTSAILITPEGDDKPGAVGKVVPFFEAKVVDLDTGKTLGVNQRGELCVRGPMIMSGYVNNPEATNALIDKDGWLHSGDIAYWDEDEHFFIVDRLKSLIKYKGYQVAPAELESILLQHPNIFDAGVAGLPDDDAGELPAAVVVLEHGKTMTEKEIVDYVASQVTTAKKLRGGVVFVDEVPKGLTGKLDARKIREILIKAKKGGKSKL
Outline: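 Inhibition of purified Photinus luciferase is measured by luminescence. Substrate levels (D-luciferin, ATP) sit at their KM values. Each compound is tested in a concentration series.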

[7] = qHTS assay to identify small molecule agonists of the constitutive androstane receptor (CAR) signaling pathway - cell viability counter screen (AID 1224836); note: nearly all actives have a fitted effect of over 45% in size
Outline: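 Double-stable HepG2 hepatoma cells (hCAR plus CYP2B6-2.2kb) are treated for 23 h at 37 C with test compounds in 15-point concentration series. PK11195 at 0.75 uM final is co-added. Cell viability is quantified by CellTiter-Fluor.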

[8] = qHTS assay to identify small molecule antagonists of the constitutive androstane receptor (CAR) signaling pathway - cell viability counter screen (AID 1224837); note: nearly all actives have a fitted effect of over 45% in size
Outline: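 Cells are seeded, rested 4 hr at 37 C/5% CO2, dosed with compound (15-point series) and 50 nM CITCO, incubated a further 23 hr, and then CellTiter-Fluor reagent is added before fluorescence is read. The line is HepG2 with stable hCAR and CYP2B6-2.2kb.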

[9] = qHTS assay to identify small molecule antagonists of the estrogen related receptor signaling pathway with the pleiotropic PPARgamma coactivator (PGC) from Tox21 10K library - cell viability counter screen (AID 1224840; active = well fitted cell-killing curve with a large enough effect in the repeat runs, not every such curve was filed as active; note: nearly all actives have a fitted effect of over 40% in size)
Outline: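 Cell viability is measured by CellTiter-Fluor fluorescence in PGC/ERR cells that receive compounds after a 6-hour attachment period and are then incubated 17.5 hours at 37 C.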

[10] = qHTS assay to identify small molecule antagonists of the estrogen related receptor signaling pathway with the pleiotropic PPARgamma coactivator (PGC) from Tox21 10K library (AID 1224841; call rule not given here; note: actives are mostly falling curves and most rising ones were filed inactive; nearly all actives have a fitted effect of over 50% in size)
Outline: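 Cells stably carrying the PGC/ERR reporter, seeded at 2,000 per well, received pin-transferred compounds 6 h post-plating. Exposure lasted 18 h at 37 C. Signal: One-Glo luminescence.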

[11] = qHTS assay to identify small molecule agonists of the estrogen related receptor signaling pathway with the pleiotropic PPARgamma coactivator (PGC) from Tox21 10K library (AID 1224842); note: nearly all actives have a fitted effect of over 15% in size
Outline: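 Luminescence from One-Glo (30 min, room temperature) measured after PGC/ERR cells had 18 h at 37 C with pinned compound (23 nL in DMSO). Cells had been seeded at 2,000 per well and pre-incubated 6 h.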

[12] = qHTS assay to identify small molecule agonists of the hypoxia (HIF-1) signaling pathway - cell viability counter screen (AID 1224844; calls by dose curve; note: nearly all actives have a fitted effect of over 50% in size)
Outline: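 Viability counter screen: HRE-bla ME-180 cells plated 5 hrs before compound addition, treated 17 hrs at 37C and 5% CO2, then CellTiter-Glo added after the FRET reporter read; luminescence after 30 min.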

[13] = qHTS assay to identify small molecule agonists of H2AX (AID 1224845; active = well fitted activation curve with a large enough effect in the signal ratio in the repeat runs, not every such curve was filed as active; the % refers to the signal ratio)
Outline: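 Phospho-H2AX Ser139 measured by HTRF (ex 320 nm; em 665 and 620 nm) after 24 hr antibody incubation. Compounds, 15 concentrations, 0.76% DMSO, were applied to CHO-K1 cells for 3hr at 37C before lysis.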

[14] = qHTS assay to identify small molecule agonists of the hypoxia (HIF-1) signaling pathway (AID 1224846; active = well fitted activation curve with a large enough effect in the signal ratio in the repeat runs, not every such curve was filed as active; the % refers to the signal ratio)
Outline: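 Agonist mode reporter screen. ME-180 cells stably expressing bla under HRE control received test compounds in DMSO for 17 hrs (37C, 5% CO2), and beta-lactamase activity was then detected with the CCF4-AM FRET substrate.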

[15] = qHTS assay to identify small molecule agonists of H2AX - cell viability counter screen (AID 1224847; calls by dose curve;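 note: wild-type CHO-K1 cells; top concentration of the series differs between compounds; nearly all actives have a fitted effect of over 30% in size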)
Outline: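 For this counter screen, overnight-attached CHO-K1 cells received test compounds (15 concentrations, 0.76% DMSO final); 3 hr later at 37C, CellTiter-Glo reagent was added and luminescence recorded after 30 min at room temperature.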

[16] = qHTS assay to identify small molecule antagonists of the estrogen related receptor (ERR) signaling pathway from Tox21 library (AID 1224848); note: nearly all actives have a fitted effect of over 50% in size; note: potency is the fitted concentration of half-maximal effect
Outline: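 Luciferase luminescence (ONE-Glo, 30 min room temperature) was the read-out. Cells of the NTP-supplied ERR line, 2,000 per well, were given 6 h at 37 C before compound addition in DMSO and 18 h exposure at 37 C.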

[17] = qHTS assay to identify small molecule agonists of the estrogen related receptor (ERR) signaling pathway from Tox21 library (AID 1224849; calls by dose curve; note: nearly all actives have a fitted effect of over 15% in size)
Outline: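 Quantitative HTS in agonist format: NTP ERR cell line, compounds transferred in DMSO after 6 h plating, 18 h incubation at 37 C, ONE-Glo luminescence endpoint.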

[18] = biological target: Thyrotropin receptor (Homo sapiens) (UniProt P16473); assay: qHTS assay to identify small molecule agonists of the thyroid stimulating hormone receptor (TSHR) signaling pathway (AID 1224843; calls by dose curve; note: nearly all actives have a fitted effect of over 45% in size)
Sequence of Thyrotropin receptor (Homo sapiens) (P16473 whole entry, looked up): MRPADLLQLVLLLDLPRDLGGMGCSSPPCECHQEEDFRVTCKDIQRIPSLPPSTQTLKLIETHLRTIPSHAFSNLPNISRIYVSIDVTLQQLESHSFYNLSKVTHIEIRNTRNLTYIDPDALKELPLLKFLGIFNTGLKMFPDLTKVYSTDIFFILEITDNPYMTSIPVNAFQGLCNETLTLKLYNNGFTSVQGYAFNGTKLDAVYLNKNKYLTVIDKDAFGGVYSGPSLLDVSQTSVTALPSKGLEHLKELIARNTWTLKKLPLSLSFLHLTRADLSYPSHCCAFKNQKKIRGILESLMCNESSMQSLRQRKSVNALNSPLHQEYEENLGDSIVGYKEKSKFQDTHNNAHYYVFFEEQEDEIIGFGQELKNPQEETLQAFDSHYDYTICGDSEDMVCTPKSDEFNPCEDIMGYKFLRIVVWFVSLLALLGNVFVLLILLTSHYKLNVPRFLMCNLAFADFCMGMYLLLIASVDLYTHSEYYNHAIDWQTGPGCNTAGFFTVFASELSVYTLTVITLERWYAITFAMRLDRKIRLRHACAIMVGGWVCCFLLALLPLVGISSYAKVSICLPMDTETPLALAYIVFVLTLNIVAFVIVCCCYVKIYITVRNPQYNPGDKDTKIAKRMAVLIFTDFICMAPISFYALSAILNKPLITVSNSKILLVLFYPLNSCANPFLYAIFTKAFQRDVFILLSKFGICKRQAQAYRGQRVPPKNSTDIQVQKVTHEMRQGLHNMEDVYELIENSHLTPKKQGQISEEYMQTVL
Outline: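 Agonist activity read as cAMP rise via d2/cryptate HTRF competition, 1 h room-temperature detection, in HEK293 cells expressing TSHR. Fifteen-point titrations, each run in triplicate, with a 30 min room-temperature incubation beforehand.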

Measured: Potency

CCCCCCCCOC(C)=O
inactive: [1] | [2] | [3] | [4] | [5] | [6] | [7] | [8] | [9] | [10] | [11] | [12] | [13] | [14] | [15] | [16] | [17]

CCCCC(=O)N(C)C
inactive: [1] | [2] | [3] | [4] | [5] | [6] | [7] | [8] | [9] | [18] | [12] | [13] | [14] | [15]

CC1=CC[C@H](CC=O)C1(C)C
inactive: [1] | [2] | [3] | [4] | [5] | [6] | [7] | [8] | [9] | [18] | [12] | [13] | [15]

CC(C)=CC(C)(C)C
inactive: [1] | [2] | [3] | [4] | [5] | [6] | [7] | [8] | [9] | [18] | [12] | [14] | [15]

CCNC(=O)NCCCOc1cccc(CN2CCCCC2)c1
inactive: [1] | [2] | [3] | [4] | [5] | [6] | [7] | [8] | [9] | [10] | [11] | [12] | [13] | [14] | [15] | [16] | [17]

CCOC(=O)C(C)(C)C
inactive: [1] | [2] | [3] | [4] | [5] | [6] | [7] | [8] | [9] | [18] | [13] | [14] | [15]

COc1ccc(/C=N/NC(=O)c2ccncc2)cc1OC
inactive: [1] | [2] | [3] | [4] | [5] | [6] | [7] | [8] | [9] | [18] | [12] | [13] | [14] | [15]

CCCOC(=O)CCCCC(=O)OCCC
inactive: [1] | [2] | [3] | [4] | [5] | [6] | [7] | [8] | [9] | [10] | [11] | [12] | [13] | [14] | [16] | [17]

NS(=O)(=O)c1ccccc1OC(F)(F)F
inactive: [1] | [2] | [3] | [4] | [5] | [6] | [7] | [8] | [9] | [10] | [11] | [13] | [14] | [15] | [16] | [17]

C[C@H]1O[C@H](O[C@H]2[C@H](O)[C@@H](O)[C@@H](O[C@H]3[C@H](O)[C@@H](O)[C@H](O)O[C@@H]3CO)O[C@@H]2CO)[C@H](O)[C@@H](O)[C@@H]1N[C@H]1C=C(CO)[C@@H](O)[C@H](O)[C@H]1O
inactive: [1] | [2] | [3] | [4] | [5] | [6] | [7] | [8] | [9] | [12] | [13] | [14]

COCCOCCOCCOC
inactive: [1] | [2] | [3] | [4] | [5] | [6] | [7] | [8] | [9] | [12] | [13] | [14] | [15]

NCCc1ccn[nH]1
inactive: [1] | [2] | [3] | [4] | [5] | [6] | [7] | [8] | [9] | [18] | [12] | [13] | [15]

Cc1ccccc1N1CCN(CCc2nnc3n2CCCC3)CC1
inactive: [1] | [2] | [3] | [4] | [5] | [6] | [7] | [8] | [9] | [18] | [12] | [13] | [14] | [15]

Cc1nc2n(c(=O)c1CCN1CCC(C(=O)c3ccc(F)cc3)CC1)CCS2
inactive: [1] | [2] | [3] | [4] | [5] | [6] | [7] | [8] | [9] | [11] | [18] | [12] | [15] | [17]
active: [16] 11.9 µM

CC(C)COC(=O)COc1ccc(Cl)cc1Cl
active: [6] 11.2 µM
inactive: [1] | [2] | [3] | [4] | [5] | [7] | [8] | [9] | [10] | [11] | [12] | [15] | [16] | [17]

CC(=O)OC(C)(C)Cc1ccccc1
inactive: [1] | [2] | [3] | [4] | [5] | [6] | [7] | [8] | [9] | [18] | [13]

C=C(C)C(=O)OCCCCCCOC(=O)C(=C)C
inactive: [1] | [2] | [3] | [4] | [5] | [6] | [7] | [8] | [9] | [10] | [11] | [12] | [13] | [14] | [16] | [17]

O=C1NC2NC(=O)NC2N1 (stereo unspecified)
inactive: [1] | [2] | [3] | [4] | [5] | [6] | [7] | [8] | [9] | [18] | [12] | [13] | [14] | [15]
